Bioassay records from PubChem BioAssay.
KCNQ2 enhance = potentiators of rat KCNQ2 potassium channel. Potassium voltage-gated channel subfamily KQT member 2 (Rattus norvegicus), O88943. CHO-K1 KCNQ2, FluxOR thallium flux fluorescence; hits give high values. B-score at 10 µM. hit rate 0.54% among 310,000. AID 2239, 2010;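 active = fluorescence ratio B-score at least 3 SD of library B-scores, with initial fluorescence B-score within 3 of them, cut at about 5.3 in these data; same plate scores as AID 2156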;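 also: B-score of peak minus minimum over baseline fluorescence ratio after K+ and Tl+ stimulus; positive B-score means potentiation of KCNQ2 with more thallium influx and brighter signal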
KCNQ2 block = rat KCNQ2 potassium channel inhibitors, primary screen, cell-based, CHO-K1, FluxOR thallium flux, B-score. Potassium voltage-gated channel subfamily KQT member 2 (Rattus norvegicus), O88943. 20 min; hits give low values. B-score at 10 µM. hit rate 1.1% among 310,000. AID 2156, 2009;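 active = fluorescence ratio B-score at most minus 3 library SDs, with starting brightness B-score within 2 library SDs, cut at about -5.5 in these data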
* = called active by the depositor; i = inactive; · = not tested or not shown. Shown are actives, neighbours in structure and some others; about 1.6% of the full set was active somewhere.

SMILES	KCNQ2 enhance	KCNQ2 block
Cc1ccc(SCCNC(=S)Nc2ccc(C)cc2C)cc1	7*	i
O=C(COC(=O)c1cccc(Br)c1)NCCc1ccccc1	-5.7	-5.7*
CCCn1c2ccccc2c2cnn(CC(=O)N(CC)CC)c(=O)c21	·	i
O=C(CN(CCc1ccccc1)S(=O)(=O)c1ccc(Cl)cc1)N/N=C/c1ccccc1C(=O)O	·	i
COc1ccccc1CNn1c(-c2cccc(C)c2)nc2ccccc2c1=O	-7.6	-7.6*
Cc1ccc(NC(=S)NCc2ccc(S(N)(=O)=O)cc2)c(C)c1	0.24	i
C=CCn1c(COc2ccccc2)nnc1SCC(=O)N/N=C/c1cc(Cl)ccc1O	-6.4	-6.4*
Cc1cccc2cc(C(c3nnnn3Cc3ccccc3)N3CCN(c4ccccc4)CC3)c(=O)[nH]c12 (stereo not drawn)	-9	-9*
CSc1ccccc1NC(=O)CN(c1cc(C)cc(C)c1)S(C)(=O)=O	·	i
O=C(Cc1cccs1)NCCS(=O)(=O)N1CCN(c2ccccc2F)CC1	0.15	i
Cc1c(CCC(=O)NCCC(=O)O)c(=O)oc2c(C)c3oc4c(c3cc12)CCCC4	1.7	i
O=C(Nc1ccc(Cl)c(Cl)c1)Nc1ccccc1O	11*	i
Cc1c(NC(=O)CSc2nc3ccccc3n2C)c(=O)n(-c2ccccc2)n1C	0.18	i
Cc1c(Cc2ccccc2)c(=O)oc2c(CN(C)C)c(O)c(Cl)cc12	0.93	i
Cc1ccc(-n2ncc(C(=O)Nc3cc(Cl)ccc3Cl)c2C2CCNCC2)cc1	·	i
O=C(O)CCc1cc(I)c(Oc2ccc(O)c(I)c2)c(I)c1	32*	i
CCn1c(NCc2cccc(OC)c2OC)nc2ccccc21	-6.1	-6.1*
CC1(C)CC(C(CCN(Cc2ccccc2)C(=O)c2ccco2)c2ccc(F)cc2)CCO1 (stereo not drawn)	·	i
CC(NC(=O)C1CCC1)c1ccc(Br)cc1 (stereo not drawn)	0.98	i
CCN(CC)S(=O)(=O)c1cccc(C(=O)OCC(=O)NCc2ccccc2OC)c1	-6.5	-6.5*
COc1ccc(C(C)=O)cc1CSc1nc2ccccc2c(=O)n1-c1ccccc1	·	i
O=C(COC(=O)Cn1nnc2ccccc21)NC1CCCC1	·	i
Cc1c(Cl)ccc2c(C(=O)Nc3cc(C(C)(C)C)on3)cc(-c3ccccn3)nc12	-5.9	-5.9*
Cc1ccc(S(=O)(=O)NC(CC(C)C)C(=O)Oc2ccc3c4c(c(=O)oc3c2)CCC4)cc1 (stereo not drawn)	-7.9	-7.9*
O=C(COc1ccc(Cl)cc1Cl)OCC(=O)N1CCCc2ccccc21	0.48	i
SMILES	KCNQ2 enhance	KCNQ2 block
COc1ccc(C(C)=O)cc1CSCC(=O)O	0.78	i
CCN(Cc1ccccc1)C(=O)c1cc(-c2ccc(OC)c(OC)c2)nc2ccccc12	-6.4	-6.4*
O=C(Nc1ccccc1)c1ccc2nc(-c3ccco3)c(-c3ccco3)nc2c1	-6.5	-6.5*
COc1cccc(-c2nc(CS(=O)(=O)CC(=O)N3CCOCC3)c(C)o2)c1	·	i
CCOCCCNC(=O)CN(c1cc([N+](=O)[O-])ccc1OC)S(C)(=O)=O	0.3	i
COc1ccc(N2CCN(CC(=O)N3c4ccccc4CC3C)CC2)cc1 (stereo not drawn)	0.64	i
Cc1ccc(C(=O)NCCCNC(=O)COc2ccc(C)c(C)c2)cn1	·	i
COc1ccc2c(c1)[nH]c1c(N3CCN(Cc4ccc5c(c4)OCO5)CC3)ncnc12	-8.1	-8.1*
CCN1/C(=C/C=C/C=C/c2sc3ccccc3[n+]2CC)Sc2ccccc21	-21	-21*
O=C(OCC(=O)N1CCCC1)c1cc(Cl)ccc1[N+](=O)[O-]	0.74	i
CC1Cc2ccccc2N1C(=O)CCN1C(=O)C2C3C=CC(C3)C2C1=O (stereo not drawn)	0.21	i
Cn1cccc1Cc1nnc(SCC(=O)NCc2ccco2)n1-c1ccc(F)cc1	0.07	i
Cc1cccc(NC(=O)CSCC(=O)N(CCC(C)C)c2c(N)n(Cc3ccccc3)c(=O)[nH]c2=O)c1	0.24	i
Cc1noc(C)c1CSc1nc2[nH]ncc2c(=O)n1-c1ccccc1	·	i
Cc1nn2c(N)c(-c3ccccc3)cnc2c1-c1ccc(Cl)cc1	·	i
COc1ccc(C(=O)c2ccc(Cl)cc2)cc1	0.7	i
COC(=O)c1cc(=O)n(Cc2ccc3c(c2)OCO3)c(=Nc2ccc(F)cc2)s1	·	i
O=C1C(Oc2ccccc2)C(c2cccs2)N1Cc1ccc2c(c1)OCO2 (stereo not drawn)	0.4	i
Cc1c(C(=O)Nc2ccccc2-c2ccccc2)cccc1[N+](=O)[O-]	·	i
CCC(=O)Nc1cc(-c2nn(C)c(=O)c3ccccc23)ccc1N1CCOCC1	·	i
C=CCN1C(=O)C(CC(=O)Nc2ccccc2)SC1=Nc1ccc(S(N)(=O)=O)cc1 (stereo not drawn)	·	i
